Source: PubChem
MCF10A rerep – DNA re-replication induction in MCF 10a cells; MCF 10A DNA re-replication, Hoechst nuclear intensity, 48 h; Potency, µM (top dose mostly 46.1 µM), for the others: at the highest dose activity, positive = re-replication, hits mostly activators; 350,000 tested, 2.9% active; AID 624296; note: % of control where 0% means no effect; nearly all actives have a fitted effect of over 50% in size
SW480 rereplic – induces DNA re-replication in SW480 colon adenocarcinoma cells; SW480 DNA re-replication, Hoechst DNA content imaging, 48 h; Potency, µM (titrated, usually from 46.1 µM), without a hit: at the top dose re-replication activation, most hits filed as activators; 340,000 tested, 1.8% active; AID 624297; note: % of control where 0% means no effect; nearly all actives have a fitted effect of over 55% in size
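250 cells/well; 23 nL cpd via pin tool; 48 hr, 37 C, 5% CO2; Hoechst 40 min; imager read of total nuclear intensity, ex 405/em 500-530 nm.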
HT1080NT lethal – kills 2HG-producing HT-1080-NT fibrosarcoma cells; HT-1080-NT fibrosarcoma viability, CellTiter-Glo ATP luminescence, 48 h; Potency, µM (titrated, usually from 46.1 µM), inactives show top-dose activity, negative = less viability, hits mostly cytotoxic; 360,000 tested, 1.6% active; AID 686970;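 note: NT is the 2HG producing partner of a matched IDH1 knockdown line; 0% = DMSO-treated cells and -100% = media-only wells without cells; nearly all actives have a fitted effect of over 55% in size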
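Luminescent CellTiter-Glo readout after 48 hours of compound exposure at 37 degrees C defined viability of HT-1080-NT cells. Activity was normalized to DMSO wells and cell-free media wells; concentration-response curves were fitted and assigned curve classes.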
KB-3-1 tox – KB-3-1 parental cell cytotoxicity | KB-3-1 viability, CellTiter-Glo ATP luminescence, 72 h | Potency, µM (top dose mostly 46.1 µM), actives largely listed as cytotoxic | 400,000 tested, 1.4% active; note: % is set by controls: 0 for no effect and ±100 for the full control effect; nearly all actives have a fitted effect of over 60% in size
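KB-3-1 parental drug-naive adenocarcinoma cells in DMEM/10% FBS, incubated 72 h at 37 C with pin-transferred compounds across a concentration series. Viability by CellTiter-Glo luminescence; concentration-response curves fitted after normalization.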
KB-V1 cytotox – kills drug-selected multidrug resistant KB-V1 cells; KB-V1 MDR cells viability, CellTiter-Glo, 72 h; Potency, µM (top dose mostly 46.1 µM), actives largely listed as cytotoxic; 400,000 tested, 3.4% active; AID 1347076; note: % is set by controls: 0 for no effect and ±100 for the full control effect; nearly all actives have a fitted effect of over 60% in size
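Following 72 h at 37 degrees C with compound, KB-V1 cell viability was read by CellTiter-Glo luminescence, medium being phenol-red-free DMEM plus 10% FBS; concentration-response parameters came from normalized, curve-fitted qHTS data.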
HT1080 IDH1KD tx – kills HT-1080 cells with IDH1 knockdown; HT-1080 IDH1 knockdown viability, ATP luminescence, 48 h; 360,000 tested, 2% active; Potency, µM (titrated, usually from 46.1 µM), inactives show top-dose activity, negative = toxicity, actives largely listed as cytotoxic; AID 686971;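 note: 0% = DMSO wells and -100% = cell-free medium wells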
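Knockdown cells (IDH1KD HT-1080) received compounds 2 h after plating at 750 cells/well and were kept 48 h at 37 °C in 5% FBS RPMI. A CellTiter-Glo luminescence read gave % activity for curve fitting.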
The depositor's hits bear a star; i = inactive; ? = inconclusive; · = no result given; ! = not confirmed by another sample. A selection: hits, their analogues and other compounds. The true share with any hit is near 7.9%. Calls come from the whole dose curve; as a rule, active = well fitted curve in the direction sought with a large enough effect; inconclusive = small, poorly fitted or top-dose-only effect, or another doubt; inactive = no such curve, though single readings can be large; an effect the other way counts as inactive or inconclusive. Potency is the fitted concentration of half-maximal effect.

SMILES	MCF10A rerep	SW480 rereplic	HT1080NT lethal	KB-3-1 tox	KB-V1 cytotox	HT1080 IDH1KD tx
COCCNC(=S)N1Cc2ccccc2-n2nncc2C1	·	·	-1.2%	i	i	-2.7%
CCOCC1(CCc2ccccc2)C(=O)NC(=S)NC1=O	1.6%	-2.8%	-0.6%	i	i	-2.6%
CN1C[C@H](C(=O)N[C@]2(C)O[C@@]3(O)[C@@H]4CCCN4C(=O)[C@H](Cc4ccccc4)N3C2=O)CC2c3cccc4[nH]cc(c34)C[C@H]21 (stereo partly specified)	?	0.355µM*!	?	i	i	?
CN1C(=O)NC(=O)/C(=C\c2ccc([N+](=O)[O-])o2)C1=O	-27.3%	-15.2%	2.1%	i	i	-16.9%
O=C(c1ccc(C(F)(F)F)cc1)C1CCCN(C2CCSCC2)C1 (stereo unspecified)	-2.3%	5.17µM*	-16.1%	i	?	-19.4%
O=C(COc1ccc(Cl)cc1)N1CCN(C2CCCC2)CC1	8.4%	-30.3%	15.5%	i	i	13.4%
CC(C)COP(=O)(OCC(C)C)C(Nc1ccccc1)c1ccccc1 (stereo unspecified)	?	-74.9%	18.4µM*	i	?	?
COC(=O)NC(=S)Nc1ccccc1NC(=S)NC(=O)OC	-40.0%	?	·	?	i	·
O=C(Cc1ccc(N(CCCl)CCCl)cc1)NC(Cc1ccc(Cl)cc1)C(=O)O (stereo unspecified)	-5.8%	1.4%	14.9%	i	i	8.9%
N#Cc1cc2c(nc1SCC(=O)Nc1cc(Cl)cc(Cl)c1)C1CCN2CC1	2.31µM*	24.3%	18.5%	i	4.61µM*	-0.8%
COc1cc(C(=O)N/N=C/C23CC[C@@H](O)CC2(O)CC[C@@H]2[C@@H]3CCC3(C)C(C4=CC(=O)OC4)CCC23O)ccc1O (stereo partly specified)	?	-12.1%	-27.5%	i	i	23.1µM*
OC(O)C(Cl)(Cl)Cl	-6.3%	0.9%	·	·	·	·
CC(C)N=C(NC(C)C)N1CC1	·	·	1.9%	i	i	-0.4%
O=P(Oc1ccccc1)(Oc1ccccc1)C(Nc1ccccc1)c1ccccc1 (stereo unspecified)	?	17.6%	-26.7%	?	13µM*	-10.0%
CCCCCn1c(N)c(C(=O)NCCN2CCOCC2)c2nc3ccccc3nc21	?	2.91µM*	16.4µM*	?	?	18.4µM*
CCOc1cccc(CNCCc2c(C)[nH]c3ccc(OC(F)(F)F)cc23)c1O	?	?	?	i	23.1µM*	18.4µM*
O=C(Cc1ccccc1)OCn1nnc2ccccc2c1=O	-1.8%	-11.3%	0.0%	i	i	-4.1%
Cc1ccc(-c2cc(-c3ccc(C)cc3)[n+](-c3ccc(C(=O)[O-])cc3)c(-c3ccc(C)cc3)c2)cc1	?	-2.9%	-16.6%	i	i	-14.6%
COc1ccc2c(c1)C(c1ccc(N(CCCl)CCCl)cc1)=NCC2	13µM*	?	?	i	i	25.9µM*
O=C(c1ccccc1)N1CCN(CCc2ccccc2)CC1	?	?	10.4%	i	i	8.6%
O=c1[nH]cnc2nc(-c3ccc(N(CCCl)CCCl)cc3)[nH]c12	14.6µM*	9.2µM*	?	?	?	0.651µM*
O=c1ccc2cc(O[C@@H]3O[C@@H](CO)[C@H](O)[C@@H](O)[C@@H]3O)c(O)cc2o1	18.4µM*	?	8.0%	i	i	0.3%
